Data on 67 compounds can be found in the antibiotic and cytotoxicity screens of Wong et al. (2023).

The campaign covered roughly 39,000 compounds. About 1,500 (3.8%) were called active. Many of the other results were omitted from the sample, so actives are more common in it than they were.

The assay concerns HSkMC (human skeletal muscle cells). In words: cytotoxicity call (relative viability < 0.9). The settings on record: 10 µM.
As for `C[C@@H]1CN([C@@H](C)CO)S(=O)(=O)c2ccc(-c3cncnc3)cc2O[C@H]1CN(C)C(=O)Cc1ccncc1`, the cytotoxicity call is “inactive”.
On to `C[C@H]1CN([C@@H](C)CO)C(=O)Cc2cc(NC(=O)Nc3ccc(C(F)(F)F)cc3)ccc2O[C@H]1CN(C)Cc1ccc(C(F)(F)F)cc1`, for which the cytotoxicity call is “active”.
The result for `CCc1nnc(SCC(=O)O)n1N` reads “inactive”.
The result for `C[C@@H]1CN([C@H](C)CO)C(=O)c2cc(NC(=O)Cn3cnnn3)ccc2O[C@@H]1CN(C)Cc1ccc(C(F)(F)F)cc1` reads “inactive”; that for `C[C@@H]1CCCCO[C@H](CN(C)C(=O)Nc2cccc3ccccc23)[C@H](C)CN([C@H](C)CO)C(=O)c2cc(NS(=O)(=O)c3cn(C)cn3)ccc2O1`, “active”; that for `COc1ccc([Si](C)(C)[C@@H]2[C@@H](CCn3cc([C@H](O)c4ccccc4)nn3)O[C@]3(C(=O)N(c4ccccc4)c4ccccc43)[C@H]2C)cc1`, “inactive”.
The result for `C[C@@H]1CN([C@H](C)CO)C(=O)c2cc(NS(=O)(=O)c3ccccc3)ccc2O[C@H]1CN(C)Cc1ccc(-c2ccccc2)cc1` reads “inactive”.
As for `C[C@@H]1CCCCO[C@@H](CN(C)C(=O)Nc2ccc(F)cc2)[C@@H](C)CN([C@@H](C)CO)C(=O)c2cc(NC(=O)Cc3ccccc3)ccc2O1`, the cytotoxicity call is “inactive”.
With `Cc1ccc(S(=O)(=O)N(C)C[C@H]2OCCCC[C@H](C)Oc3ccc(NC(=O)Nc4ccc(C(F)(F)F)cc4)cc3C(=O)N([C@H](C)CO)C[C@H]2C)cc1`, the cytotoxicity call was “inactive”.
The value for `CC(=O)N1CCc2nc(C(N)=O)sc2CC1` was “inactive”; that for `COc1ccc(C(=O)NCc2ccc(OCCN(C)C)cc2)cc1OC` was “inactive”; that for `CC(C)NC(=O)N(C)C[C@@H]1OCCCC[C@@H](C)Oc2ccc(NS(=O)(=O)c3cn(C)cn3)cc2C(=O)N([C@@H](C)CO)C[C@H]1C` was “inactive”.
The result for `c1ccc2c(CSc3nc4ccccc4s3)cccc2c1` reads “inactive”; that for `C[C@@H]1CN([C@H](C)CO)S(=O)(=O)c2ccc(C#Cc3ccncc3)cc2O[C@@H]1CN(C)C(=O)C1CCC1`, “inactive”.
The result for `CC1(COc2ccc3c(c2)ncn3-c2ccc3cccc(N4CCC(N)CC4)c3n2)COC1` reads “active”; that for `O=C(C[C@H]1CC[C@H]2[C@@H](COC[C@@H](O)CN2S(=O)(=O)c2ccccc2)O1)N1CCc2ccccc2C1`, “inactive”.
For the compound `COC(=O)C(CC#Cc1ccc2c(c1)[C@]1(C(=O)N2)[C@H](c2ccc(OCCO)cc2)N2[C@H](c3ccccc3)[C@H](c3ccccc3)OC(=O)[C@H]2[C@@H]1C(=O)N1CCc2cc(OC)c(OC)cc2C1)C(=O)OC`, the cytotoxicity call is “inactive”.
The value for `C[C@@H]1CN([C@H](C)CO)C(=O)Cc2cc(NC(=O)Nc3ccc4c(c3)OCO4)ccc2O[C@@H]1CN(C)Cc1ccc(-c2ccccc2)cc1` was “active”; that for `COC(=O)c1ccc(Cn2cc(C(=O)NO)nn2)o1` was “inactive”.
The result for `CC(C)NC(=O)Nc1ccc2c(c1)CC(=O)N([C@H](C)CO)C[C@@H](C)[C@@H](CN(C)Cc1ccc(-c3ccccc3)cc1)O2` reads “inactive”; that for `OCc1cccc(CO)n1`, “inactive”.
For the compound `C[C@@H]1CN([C@@H](C)CO)S(=O)(=O)c2ccc(C#CC3CC3)cc2O[C@@H]1CN(C)C(=O)c1cccc(F)c1`, the cytotoxicity call is “inactive”.
The value for `C[C@H](CO)N1C[C@H](C)[C@H](CN(C)C(=O)Nc2ccc3c(c2)OCO3)OCCCC[C@H](C)Oc2ccc(NS(=O)(=O)c3ccccc3)cc2C1=O` was “inactive”; that for `CC(C)NC(=O)N(C)C[C@H]1Oc2ccc(NC(=O)C3CCCCC3)cc2C(=O)N([C@H](C)CO)C[C@@H]1C` was “inactive”.
For `O=C1N(CCS(=O)(=O)c2ccccc2)Cc2ccccc2C[C@@]12COC(c1ccc(OCCCO)cc1)=N2`, the cytotoxicity call was “active”.
For the compound `O=C(O)c1cn(C2CC2)c2cc(N3CCC(O)(COc4ccc(N5C[C@H](CO)OC5=O)cc4F)CC3)c(F)cc2c1=O`, the cytotoxicity call is “inactive”.
For `Cc1noc(C)c1S(=O)(=O)Nc1ccc2c(c1)C(=O)N([C@H](C)CO)C[C@H](C)[C@H](CN(C)C(=O)Nc1cccc3ccccc13)OCCCC[C@@H](C)O2`, the cytotoxicity call is “inactive”.
On to `C[C@H]1CN([C@@H](C)CO)C(=O)c2cc(NC(=O)Nc3ccc(C(F)(F)F)cc3)ccc2O[C@H]1CN(C)C(=O)Nc1ccc2c(c1)OCO2`, for which the cytotoxicity call is “inactive”.
The value for `COc1cccc2c1C(=O)c1c(O)c3c(c(O)c1C2=O)C[C@@](O)(C(=O)CO)C[C@@H]3O[C@H]1C[C@H](N)[C@@H](O)[C@H](C)O1` was “inactive”; that for `C[C@H]1CN([C@@H](C)CO)C(=O)c2c(c3ccccc3n2C)-c2ccccc2CO[C@@H]1CN(C)C(=O)NC1CCCCC1` was “inactive”.
For `CC(C)N1CC[C@@H](CN(C)Cc2ccc(Cl)cc2)Oc2c(NC(=O)c3ccncc3)cccc2C1=O`, the cytotoxicity call was “inactive”.
Regarding `O=C(O)c1ccc[n+]([O-])c1`, the cytotoxicity call is “inactive”.
The value for `O=C(CCNCCO)c1ccccc1` was “inactive”; that for `CCCNC(=O)C[C@H]1CC[C@H]2[C@@H](COc3ccc(NS(=O)(=O)c4ccccc4C)cc3C(=O)N2C)O1` was “inactive”.
The result for `O=C1Nc2ccc(I)cc2C1=Cc1cc(Br)c(O)c(Br)c1` reads “active”.
The value for `C[C@@H]1CN([C@@H](C)CO)C(=O)c2cc(NS(=O)(=O)c3cn(C)cn3)ccc2O[C@@H](C)CCCCO[C@H]1CN(C)C(=O)Nc1cccc2ccccc12` was “active”; that for `C[C@H]1CN([C@@H](C)CO)C(=O)Cc2cc(NC(=O)NC3CCCCC3)ccc2O[C@@H]1CN(C)C(=O)Nc1ccc(C(F)(F)F)cc1` was “inactive”; that for `Cc1ccc(S(=O)(=O)N(C)C[C@@H]2Oc3ccc(NC(=O)Nc4ccc(C(F)(F)F)cc4)cc3C(=O)N([C@H](C)CO)C[C@@H]2C)cc1` was “inactive”.
In the case of `C[C@H](CO)N1C[C@H](C)[C@H](CN(C)S(=O)(=O)c2ccc(Cl)cc2)Oc2c(NC(=O)c3ccc(-c4nccs4)cc3)cccc2C1=O`, the cytotoxicity call was “inactive”.
Consider `O=c1cc(O)nc[nH]1`, for which the cytotoxicity call is “inactive”.
The result for `Cc1noc(C)c1NC(=O)Nc1ccc2c(c1)C(=O)N([C@H](C)CO)C[C@H](C)[C@H](CN(C)Cc1ccc3c(c1)OCO3)OCCCC[C@H](C)O2` reads “inactive”; that for `C[C@@H]1CCCCO[C@H](CN(C)Cc2ccc(C(F)(F)F)cc2)[C@H](C)CN([C@H](C)CO)C(=O)c2cc(NS(=O)(=O)c3ccc(Cl)cc3)ccc2O1`, “inactive”; that for `Cc1ccc(S(=O)(=O)N(C)C[C@@H]2OCCCC[C@H](C)Oc3ccc(NC(=O)Cc4ccccc4)cc3C(=O)N([C@@H](C)CO)C[C@H]2C)cc1`, “inactive”.
Take `C[C@H](CO)N1C[C@H](C)[C@H](CN(C)CC2CCOCC2)Oc2ncc(C#CCc3ccccc3)cc2C1=O`: the cytotoxicity call is “inactive”.
As to `COc1cccc(S(=O)(=O)Nc2ccc3c(c2)[C@@H]2C[C@H](CC(=O)NCc4cccc(F)c4)O[C@@H](CO)[C@@H]2O3)c1`, the cytotoxicity call is “inactive”.
Regarding `C[C@H]1CN([C@@H](C)CO)C(=O)c2cccc(NC(=O)Nc3ccc(C(F)(F)F)cc3)c2O[C@@H]1CN(C)Cc1ccc(Oc2ccccc2)cc1`, the cytotoxicity call is “inactive”.
With `C[C@@H]1CCCCO[C@H](CN(C)C(=O)CCC(F)(F)F)[C@H](C)CN([C@@H](C)CO)C(=O)c2cc(NS(=O)(=O)c3cccs3)ccc2O1`, the cytotoxicity call was “inactive”.
The value for `COC(=O)C[C@@H]1CC[C@@H]2[C@H](COC[C@H](O)CN2S(=O)(=O)c2ccc(F)cc2)O1` was “inactive”.
The result for `C=CC[C@H](CC(=O)N(CCO)Cc1ccccc1)C(=O)N[C@H](COC(=O)[C@H](CC=C)CC(=O)OC(C)(C)C)Cc1c[nH]c2ccccc12` reads “inactive”; that for `C[C@H]1CN([C@@H](C)CO)C(=O)c2cccc(NC(=O)Nc3cccc4ccccc34)c2O[C@@H]1CN(C)C(=O)Nc1ccc(C(F)(F)F)cc1`, “active”.
The value for `CCO[C@H]1OC(C(=O)N2CCN(C)CC2)=C[C@@H](c2coc3ccccc3c2=O)[C@@H]1CCCOC(=O)NCCCCCC(=O)NO` was “inactive”; that for `C[C@@H]1CN([C@@H](C)CO)C(=O)c2cc(NC(=O)CCCN(C)C)ccc2O[C@H]1CN(C)Cc1ccc(C(=O)O)cc1` was “inactive”.
As to `CC(C)(C)c1cc(NC(=O)Nc2ccc(-c3cn4c(n3)sc3cc(OCCN5CCOCC5)ccc34)cc2)no1`, the cytotoxicity call is “active”.
Take `Cc1noc(C)c1S(=O)(=O)Nc1ccc2c(c1)C(=O)N([C@@H](C)CO)C[C@@H](C)[C@@H](CN(C)Cc1ccc(C(F)(F)F)cc1)OCCCC[C@@H](C)O2`: the cytotoxicity call was “inactive”.
The result for `Cc1noc(C)c1NC(=O)N(C)C[C@@H]1Oc2ccc(NC(=O)Cn3cnnn3)cc2CC(=O)N([C@@H](C)CO)C[C@H]1C` reads “inactive”; that for `COc1ccc([Si](C)(C)[C@@H]2[C@@H](CCO)O[C@]3(C(=O)N(Cc4ccc(N5C(=O)c6ccccc6Oc6ccccc65)cc4)c4ccccc43)[C@H]2C)cc1`, “inactive”.
The value for `C[C@H](CO)N1C[C@H](C)[C@H](CN(C)CC2CCCCC2)Oc2ccc(NC(=O)Nc3ccc(C(F)(F)F)cc3)cc2CC1=O` was “active”.
Regarding `COCCCNC(=O)[C@@]1(Sc2ccc(C)cc2)CC(=O)N(Cc2ccccc2C(F)(F)F)[C@@H]1c1ccc(CO)cc1`, the cytotoxicity call is “inactive”.
Consider `COCC(=O)N1C[C@@H](C)[C@H](OC)CN(C)C(=O)c2ccc(NC(=O)Nc3cccc(F)c3)cc2OC[C@H]1C`, for which the cytotoxicity call was “inactive”.
Turning to `C[C@@H]1CN([C@@H](C)CO)C(=O)Cc2cc(NC(=O)Nc3ccc(F)cc3)ccc2O[C@H]1CN(C)Cc1ccc(Oc2ccccc2)cc1`, the cytotoxicity call was “inactive”.
`Cc1ccc(S(=O)(=O)Nc2ccc3c(c2)C(=O)N([C@@H](C)CO)C[C@H](C)[C@@H](CN(C)C(=O)Nc2c(C)noc2C)OCCCC[C@@H](C)O3)cc1`: the cytotoxicity call is “inactive”.
As for `C[C@@H]1CN([C@H](C)CO)C(=O)Cc2cc(NS(C)(=O)=O)ccc2O[C@H]1CN(C)C(=O)Nc1ccc2c(c1)OCO2`, the cytotoxicity call is “inactive”.
The result for `C[C@H]1CN([C@@H](C)CO)C(=O)c2cccc(NC(=O)Nc3cccc4ccccc34)c2O[C@H]1CN(C)C(=O)Nc1ccc(F)cc1` reads “inactive”; that for `COCC(=O)Nc1ccc2c(c1)C(=O)N(C)C[C@@H](OC)[C@@H](C)CN(C(=O)Cc1cccnc1)[C@@H](C)CO2`, “inactive”; that for `C[C@@H]1CN([C@H](C)CO)C(=O)CCCn2cc(nn2)CO[C@@H]1CN(C)S(=O)(=O)c1cccc(C#N)c1`, “inactive”.
The result for `Cc1noc(C)c1S(=O)(=O)N(C)C[C@H]1Oc2ccc(NC(=O)Cn3cnnn3)cc2C(=O)N([C@H](C)CO)C[C@H]1C` reads “active”; that for `COc1ccc(S(=O)(=O)N(C)C[C@H]2Oc3c(NC(=O)Nc4c(C)noc4C)cccc3C(=O)N([C@@H](C)CO)C[C@H]2C)cc1`, “inactive”.
